From PubChem BioAssay (Tox21)
Results filed as inconclusive are left out. Where a call stands in place of a potency, no number is given. The source made the active and inactive calls. Unless noted, calls come from the whole dose curve; as a rule, active = well fitted curve in the direction sought with a large enough effect in the repeat runs; inconclusive = weak or mixed curves; inactive = no such curve, though single readings can be large; an effect the other way counts as inactive or inconclusive.

Tests used:
[1] = qHTS assay to identify small molecule agonists of the peroxisome proliferator-activated receptor delta (PPARd) signaling pathway - cell viability counter screen (AID 743211); note: nearly all actives have a fitted effect of over 55% in size; note: potency is the fitted concentration of half-maximal effect
In short: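 PPARd-bla HEK293H cells (UAS-beta-lactamase reporter) were treated with compounds for 17 h at 37 C. Viability was then read in the same wells by CellTiter-Glo luminescence after 30 min at room temperature.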

[2] = qHTS assay to identify small molecule antagonists of the peroxisome proliferator-activated receptor delta (PPARd) signaling pathway - cell viability counter screen (AID 743213); note: nearly all actives have a fitted effect of over 50% in size; note: potency is the fitted concentration of half-maximal effect
In short: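 HEK293H PPARd UAS-bla cells, 5 h pre-incubation, compound + L165041 300 nM final, 17 h 37 C; B/G FRET substrate 2 h RT; then CellTiter-Glo 30 min RT, luminescence.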

[3] = target: Bile acid receptor (Homo sapiens) (UniProt Q96RI1); assay: qHTS assay to identify small molecule antagonists of the farnesoid-X-receptor (FXR) signaling pathway (AID 743217; active = well fitted inhibition curve with a large enough effect in the signal ratio in the repeat runs, not every such curve was filed as active; the % refers to the signal ratio; note: potency is the fitted concentration of half-maximal effect)
Chain of Bile acid receptor (Homo sapiens) (Q96RI1 whole entry, looked up): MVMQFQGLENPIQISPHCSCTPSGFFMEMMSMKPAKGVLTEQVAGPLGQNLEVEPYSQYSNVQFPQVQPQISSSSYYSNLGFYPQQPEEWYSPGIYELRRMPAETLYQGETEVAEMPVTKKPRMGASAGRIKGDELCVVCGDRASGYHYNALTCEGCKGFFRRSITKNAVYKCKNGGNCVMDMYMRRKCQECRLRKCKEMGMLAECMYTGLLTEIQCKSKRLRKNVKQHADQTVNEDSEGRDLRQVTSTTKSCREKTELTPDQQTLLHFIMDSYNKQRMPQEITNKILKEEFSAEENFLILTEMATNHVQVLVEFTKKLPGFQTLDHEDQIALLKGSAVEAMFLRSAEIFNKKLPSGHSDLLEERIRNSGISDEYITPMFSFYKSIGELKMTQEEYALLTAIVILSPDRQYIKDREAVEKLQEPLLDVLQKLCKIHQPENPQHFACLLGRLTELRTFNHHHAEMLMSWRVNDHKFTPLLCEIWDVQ
In short: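 FXR-UAS-bla HEK 293T cells pre-incubated 5 h at 37 °C, then exposed to compounds with chenodeoxycholic acid (50 uM final) for 16 h at 37 °C. Beta-lactamase reporter read by LiveBLAzer B/G FRET substrate fluorescence after 2 h at room temperature.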

[4] = qHTS assay to identify small molecule agonists of the farnesoid-X-receptor (FXR) signaling pathway - cell viability counter screen (AID 743218); note: nearly all actives have a fitted effect of over 45% in size; note: potency is the fitted concentration of half-maximal effect
In short: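 FXR-UAS-bla HEK 293T cells, plated 5 h at 37 C, were exposed to compounds for 16 h at 37 C. CellTiter-Glo was then added to the same wells as the bla readout; luminescence read after 30 min at room temperature.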

[5] = qHTS assay to identify small molecule antagonists of the farnesoid-X-receptor (FXR) signaling pathway - cell viability counter screen (AID 743221; active = well fitted cell-killing curve with a large enough effect in the repeat runs, not every such curve was filed as active; note: nearly all actives have a fitted effect of over 50% in size; note: potency is the fitted concentration of half-maximal effect)
In short: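 FXR-UAS-bla HEK 293T cells were treated with test compounds plus chenodeoxycholic acid (50 uM final) for 16 h at 37 C. Cell viability in the same wells was then read as CellTiter-Glo luminescence after 30 min at room temperature.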

[6] = target: Vitamin D3 receptor (Homo sapiens) (UniProt P11473); assay: qHTS assay to identify small molecule antagonists of the vitamin D receptor (VDR) signaling pathway (AID 743223; active = well fitted inhibition curve with a large enough effect in the signal ratio in the repeat runs, not every such curve was filed as active; the % refers to the signal ratio; note: potency is the fitted concentration of half-maximal effect)
Chain of Vitamin D3 receptor (Homo sapiens) (P11473 whole entry, looked up): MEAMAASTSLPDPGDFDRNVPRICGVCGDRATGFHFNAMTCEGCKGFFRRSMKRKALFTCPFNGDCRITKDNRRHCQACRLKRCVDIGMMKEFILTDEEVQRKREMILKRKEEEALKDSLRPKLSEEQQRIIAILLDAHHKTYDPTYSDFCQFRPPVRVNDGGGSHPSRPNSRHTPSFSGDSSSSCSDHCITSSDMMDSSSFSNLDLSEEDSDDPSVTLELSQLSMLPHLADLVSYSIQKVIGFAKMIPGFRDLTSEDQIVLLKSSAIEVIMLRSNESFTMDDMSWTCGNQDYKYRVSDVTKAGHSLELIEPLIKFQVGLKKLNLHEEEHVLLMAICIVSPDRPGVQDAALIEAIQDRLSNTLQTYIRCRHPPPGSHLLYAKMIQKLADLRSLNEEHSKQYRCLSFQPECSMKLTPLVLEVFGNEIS
In short: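 VDR-bla cells were plated, incubated 4 h at 37C, then given compound and 1alpha,25-dihydroxyvitamin D3 (3 nM final). After 16 h at 37C, LiveBLAzer B/G FRET substrate was added for 2 h at room temperature and fluorescence read.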

[7] = qHTS assay to identify small molecule agonists of the vitamin D receptor (VDR) signaling pathway - cell viability counter screen (AID 743224); note: nearly all actives have a fitted effect of over 50% in size; note: potency is the fitted concentration of half-maximal effect
In short: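 VDR-bla cells were preincubated 4 h at 37C/5% CO2, then exposed to compounds for 16 h. After the 2 h room-temperature bla FRET read, CellTiter-Glo was added to the same wells and luminescence read after 30 min.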

[8] = qHTS assay to identify small molecule antagonists of the vitamin D receptor (VDR) signaling pathway - cell viability counter screen (AID 743225); note: nearly all actives have a fitted effect of over 50% in size; note: potency is the fitted concentration of half-maximal effect
In short: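 VDR-bla HEK 293T cells, 4 h pre-incubation at 37C, then compound plus 1-alpha,25-dihydroxyvitamin D3 (3 nM final) for 16 h. After the beta-lactamase FRET read, CellTiter-Glo was added to the same wells; luminescence after 30 min at room temperature.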

[9] = qHTS assay to identify small molecule agonists of the NFkB signaling pathway - cell viability counter screen (AID 1159515; calls by dose curve; note: nearly all actives have a fitted effect of over 55% in size; note: potency is the fitted concentration of half-maximal effect)
In short: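 NFkB-bla ME-180 cells, 2,000/well, were plated overnight at 37 C, 5% CO2, then exposed to compounds in DMSO for 5 hr. After the bla FRET read, CellTiter-Glo was added to the same wells; luminescence was read after 30 min at room temperature.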

[10] = qHTS assay to identify small molecule agonists of the endoplasmic reticulum stress response signaling pathway - cell viability counter screen (AID 1159517; calls by dose curve; note: nearly all actives have a fitted effect of over 50% in size; note: potency is the fitted concentration of half-maximal effect)
In short: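 Luminescence readout: CellTiter-Glo, 30 min RT, same wells as the ESRE-bla reporter read. HeLa ESRE-bla, 1,500 cells/well, o/n 37 C; cpd 5 hr 37 C/5% CO2.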

[11] = qHTS assay to identify small molecule antagonists of the retinoid-related orphan receptor gamma (ROR-gamma) signaling pathway - cell viability counter screen (AID 1159520); note: nearly all actives have a fitted effect of over 50% in size; note: potency is the fitted concentration of half-maximal effect
In short: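 Tet-on ROR gamma CHO cells (1,000/well) were plated 4 hr, given compounds in DMSO for 2 hr at 37 C, then induced with 1 uM final doxycycline for 16 hr. Viability was read as ATP by CellTiter-Glo luminescence after 30 min.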

[12] = target: Nuclear receptor ROR-gamma (Homo sapiens) (UniProt P51449); assay: qHTS assay to identify small molecule antagonists of the retinoid-related orphan receptor gamma (ROR-gamma) signaling pathway (AID 1159521; note: nearly all actives have a fitted effect of over 50% in size; note: potency is the fitted concentration of half-maximal effect)
In short: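 Tet-on RORγ CHO cells carrying a ROR response element–luciferase reporter were pretreated with compounds for 2 h, then induced with 1 uM (final) doxycycline hyclate for 16 h at 37 C. Antagonism was read as decreased ONE-Glo luminescence.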

[13] = qHTS assay to identify small molecule agonists of the AP-1 signaling pathway - cell viability counter screen (AID 1159525; calls by dose curve; note: nearly all actives have a fitted effect of over 55% in size; note: potency is the fitted concentration of half-maximal effect)
In short: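 ME-180 AP-1-bla, 2500 cells/well, Opti-MEM + 0.5% dialyzed FBS; overnight 37 °C; cpd 15-pt titration, 5 h 37 °C; CellTiter-Glo 30 min RT; luminescence read; normalised to TOAB and DMSO controls.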

[14] = target: Peroxisome proliferator-activated receptor delta (Homo sapiens) (UniProt Q03181); assay: qHTS assay to identify small molecule antagonists of the peroxisome proliferator-activated receptor delta (PPARd) signaling pathway (AID 743215; active = well fitted inhibition curve with a large enough effect in the signal ratio in the repeat runs, not every such curve was filed as active; the % refers to the signal ratio;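 note: cells stimulated with agonist L165041 at 300 nM final during compound exposure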; note: potency is the fitted concentration of half-maximal effect)
Chain of Peroxisome proliferator-activated receptor delta (Homo sapiens) (Q03181 whole entry, looked up): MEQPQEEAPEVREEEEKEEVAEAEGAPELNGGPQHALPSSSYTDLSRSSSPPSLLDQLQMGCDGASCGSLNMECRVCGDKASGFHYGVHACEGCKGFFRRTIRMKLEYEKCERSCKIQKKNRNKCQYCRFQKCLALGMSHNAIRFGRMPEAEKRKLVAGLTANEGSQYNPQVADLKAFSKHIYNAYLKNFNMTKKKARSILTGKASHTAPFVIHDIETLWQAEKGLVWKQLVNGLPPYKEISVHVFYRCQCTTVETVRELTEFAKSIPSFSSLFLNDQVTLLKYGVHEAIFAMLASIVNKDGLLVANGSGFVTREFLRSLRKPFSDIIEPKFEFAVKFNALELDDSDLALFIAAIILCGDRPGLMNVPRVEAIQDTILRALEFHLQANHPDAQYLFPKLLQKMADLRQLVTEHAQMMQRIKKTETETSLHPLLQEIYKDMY
In short: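 PPARd UAS-bla HEK293H cells were pre-incubated 5 h at 37 C, then given test compounds in DMSO plus agonist L165041 (300 nM final). After 17 h at 37 C, beta-lactamase FRET substrate was added; fluorescence read after 2 h at room temperature.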

[15] = target: Bile acid receptor (Homo sapiens) (UniProt Q96RI1); assay: qHTS assay to identify small molecule agonists of the farnesoid-X-receptor (FXR) signaling pathway (AID 743220; active = well fitted activation curve with a large enough effect in the signal ratio in the repeat runs, not every such curve was filed as active; the % refers to the signal ratio)
In short: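 Beta-lactamase reporter under UAS control in GeneBLAzer FXR HEK 293T cells (5000/well) measured with LiveBLAzer FRET substrate after 2 h at room temperature. Compound exposure lasted 16 h at 37C.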

[16] = target: Retinoic acid receptor RXR-alpha (Homo sapiens) (UniProt P19793); assay: qHTS assay to identify small molecule agonists of the RXR signaling pathway (AID 1159527; calls by dose curve; note: nearly all actives have a fitted effect of over 35% in size; note: potency is the fitted concentration of half-maximal effect)
Chain of Retinoic acid receptor RXR-alpha (Homo sapiens) (P19793 whole entry, looked up): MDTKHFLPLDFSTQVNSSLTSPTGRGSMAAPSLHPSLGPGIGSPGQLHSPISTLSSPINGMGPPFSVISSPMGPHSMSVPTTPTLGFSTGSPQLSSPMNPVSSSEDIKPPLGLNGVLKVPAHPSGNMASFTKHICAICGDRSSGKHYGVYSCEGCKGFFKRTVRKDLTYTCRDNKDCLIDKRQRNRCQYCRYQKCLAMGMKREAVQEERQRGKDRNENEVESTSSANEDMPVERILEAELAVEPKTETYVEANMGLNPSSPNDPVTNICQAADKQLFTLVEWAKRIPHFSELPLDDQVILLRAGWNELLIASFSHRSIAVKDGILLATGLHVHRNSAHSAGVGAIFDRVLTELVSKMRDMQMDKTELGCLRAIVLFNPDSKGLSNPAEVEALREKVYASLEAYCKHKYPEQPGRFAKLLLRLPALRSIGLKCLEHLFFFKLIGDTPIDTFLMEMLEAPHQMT
In short: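 GeneBLAzer RXR-alpha-UAS-bla HEK 293T cells in medium with 2% charcoal-stripped FBS, pre-incubated 5 hr at 37 C, then exposed to compounds 16 hr. Beta-lactamase reporter read by FRET substrate, 2 hr room temperature, 460/530 nm emission.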

[17] = target: Vitamin D3 receptor (Homo sapiens) (UniProt P11473); assay: qHTS assay to identify small molecule agonists of the vitamin D receptor (VDR) signaling pathway (AID 743222; calls by dose curve; note: potency is the fitted concentration of half-maximal effect)
In short: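 VDR-bla cells were plated 4 h at 37C/5% CO2, then exposed to compounds in DMSO for 16 h. After LiveBLAzer B/G FRET substrate addition and 2 h at room temperature, beta-lactamase reporter fluorescence was read.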

[18] = qHTS assay to identify small molecule agonists of the AP-1 signaling pathway (AID 1159526; calls by dose curve)
[19] = target: Peroxisome proliferator-activated receptor delta (Homo sapiens) (UniProt Q03181); assay: qHTS assay to identify small molecule agonists of the peroxisome proliferator-activated receptor delta (PPARd) signaling pathway (AID 743212; calls by dose curve)
In short: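 GeneBLAzer PPARd UAS-bla HEK293H cells (beta-lactamase reporter under UAS control), plated and rested 5 h at 37 C, then exposed to compounds in DMSO at 37 C; LiveBLAzer B/G FRET substrate added, 2 h room temperature, fluorescence read.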

Row | Compound | Potency [1] | Potency [2] | Potency [3] | Potency [4] | Potency [5] | Potency [6] | Potency [7] | Potency [8] | Potency [9] | Potency [10] | Potency [11] | Potency [12] | Potency [13] | Potency [14] | Potency [15] | Potency [16] | Potency [17] | Potency [18] | Potency [19]
1 | Cc1cc(O)c(C(C)(C)C)cc1C(C)(C)C | 43.6 µM (active) | 34.7 µM (active) | 49 µM (active) | 54.9 µM (active) | 49 µM (active) | 19.5 µM (active) | 19.5 µM (active) | 21.9 µM (active) | 49 µM (active) | 24.5 µM (active) | 54.5 µM (active) | 54.5 µM (active) | 21.9 µM (active) |  |  |  |  |  | 
2 | Clc1ccc2cc3ccccc3cc2c1 | inactive | inactive | inactive |  | inactive | inactive |  | inactive | inactive | inactive | inactive | inactive | inactive | inactive | inactive | 54.9 µM (active) |  |  | 
3 | Cc1cccc2c1cc1ccc3cccc4ccc2c1c34 | inactive | inactive |  | inactive |  | inactive |  | inactive | inactive | inactive | inactive | inactive | inactive |  |  |  | 3.16 µM (active) |  | 
4 | CC(=O)S[C@@H]1CC2=CC(=O)CC[C@]2(C)[C@H]2CC[C@@]3(C)[C@@H](CC[C@@]34CCC(=O)O4)[C@H]12 | inactive | inactive |  | inactive |  |  | inactive |  | inactive | inactive | inactive |  | inactive |  |  |  |  | inactive | 
5 | CC1=C(/C=C/C(C)=C/C=C/C(C)=C/C=O)C(C)(C)CCC1 | 12.2 µM (active) | 43.4 µM (active) | 61.3 µM (active) | 21.8 µM (active) |  |  |  | 13.7 µM (active) | 38.7 µM (active) | 38.7 µM (active) | 24.2 µM (active) | 30.5 µM (active) |  | 48.7 µM (active) |  | 0.345 µM (active) |  |  | inactive
6 | O=C(OCC1CO1)C1CCCCC1C(=O)OCC1CO1 (configuration not stated) | inactive | inactive |  | inactive | inactive |  | inactive | inactive | inactive | inactive | inactive | inactive |  |  |  |  | inactive | inactive | 
7 | CCOc1ccc2nc3cc(N)ccc3c(N)c2c1 |  | inactive |  | inactive |  |  | inactive | inactive | inactive | inactive | inactive | inactive | inactive | inactive |  |  |  |  | 
8 | Cn1cc(C(=O)[C@@H]2CCc3nc[nH]c3C2)c2ccccc21 | inactive |  | inactive | inactive |  | inactive | inactive | inactive | inactive | inactive | inactive |  | inactive |  | inactive |  | inactive |  | inactive
9 | CCCCCCCC/C=C/CCCCCCCC1=NCCN1CCO | 30.9 µM (active) | 49 µM (active) | 54.9 µM (active) | 21.9 µM (active) |  |  | 34.7 µM (active) | 34.7 µM (active) | 49 µM (active) | 43.6 µM (active) | 68.6 µM (active) | 61.1 µM (active) |  |  |  |  |  |  | 
10 | Cc1cc(O)c(Cl)c(C)c1Cl | 43.6 µM (active) |  | 49 µM (active) | 49 µM (active) |  |  | 43.6 µM (active) | 38.9 µM (active) | 54.9 µM (active) | 54.9 µM (active) | inactive |  | inactive |  |  | inactive | inactive |  | 
11 | Cc1cccc(N(C)C(=S)Oc2ccc3c(c2)C2CCC3C2)c1 (configuration not stated) | inactive |  |  |  | inactive |  | inactive | inactive | inactive | inactive | inactive |  | inactive | inactive |  |  |  |  | inactive
12 | CCCCN1C(=O)[C@@H]([C@H](O)C2CCCCC2)NC(=O)C12CCN(Cc1ccc(Oc3ccc(C(=O)O)cc3)cc1)CC2 | inactive | inactive |  |  | inactive |  |  |  | inactive | inactive | inactive | inactive |  | inactive |  |  |  |  | 
13 | CN(C)c1ccc(C2(c3ccc(N(C)C)cc3)OC(=O)c3cc(N(C)C)ccc32)cc1 |  | inactive |  | inactive |  | inactive | inactive | inactive | inactive | inactive | inactive | inactive | inactive |  |  |  |  |  | 
14 | Oc1cccc2cc3cccc(O)c3c(O)c12 | inactive | inactive | inactive | inactive | inactive |  |  | inactive | inactive | inactive | inactive | inactive |  |  | inactive |  |  |  | inactive
15 | CSc1ccc(/C=C2/C(C)=C(CC(=O)O)c3cc(F)ccc32)cc1 |  | inactive |  |  | inactive |  |  | inactive | inactive | inactive | inactive | inactive | inactive |  | inactive |  |  |  | 
16 | Cc1onc(-c2ccccc2Cl)c1C(=O)N[C@@H]1C(=O)N2[C@@H]1SC(C)(C)[C@@H]2C(=O)O | inactive | inactive | inactive | inactive |  | inactive |  | inactive | inactive | inactive | inactive |  | inactive |  | inactive | inactive | inactive |  | 
17 | COc1ccc(-c2ccc3cc(C(=O)O)ccc3c2)cc1C12CC3CC(CC(C3)C1)C2 |  |  |  | 7.5 µM (active) |  | inactive | 23.7 µM (active) | inactive | 21.3 µM (active) | 10.7 µM (active) | 29.8 µM (active) |  | inactive |  |  | inactive |  | inactive | 
